Consider five compounds from PubChem BioAssay (NCATS).

A short description of experiment [1]: AP1 Signaling Pathway (AID 357). Also: % is scaled to controls: 0 for no effect and ±100 for the full control effect. Summed up:
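AP-1-bla ME-180 cells with beta-lactamase reporter under AP-1 response element, stimulated with EC50 EGF; compounds titrated, 5 hours at 37 degrees Celsius. CCF4 read at 460/530 nm ratio; positive and negative modulators judged by AC50.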

The nature of experiment [2]: NFAT Signaling Pathway (AID 444).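 Also: carbachol stimulus at about its EC50 of 1 µM final; % is scaled to controls: 0 for no effect and ±100 for the full control effect.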 Particulars: Jurkat NFAT-bla M1, carbachol, beta-lactamase ratio, 5 h. Summed up: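 Jurkat cells with NFAT-driven β-lactamase reporter and co-expressed M1 receptor, stimulated with carbachol (final 1 uM, ~EC50), compound titration, 5 h at 37 °C. CCF4 loaded 1 h at RT; 460/530 nm ratio gave %activity and AC50.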
The nature of experiment [3]: Stat Signaling Pathway (AID 446).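 Also: ME-180 cervical cancer cells given 40 pM IL-6 alongside compound; SIE-controlled beta-lactamase reporter measured as 460/530 nm FRET emission ratio; % is scaled to controls: 0 for no effect and ±100 for the full control effect.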 The method in brief:
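FRET read-out (405 nm excitation, 460/530 nm emission) of a beta-lactamase reporter under a STAT-inducible element in ME-180 cervical carcinoma cells. Cells with compound receive 40 pM IL-6 for 5 h. Values are normalised to AC90 stimulation and AC90 JAK-inhibitor controls.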

For experiment [4], the target named is Glucocorticoid receptor (Homo sapiens) (UniProt P04150). The experiment is described as follows: GR-GFP Redistribution (AID 450;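 active = compounds whose dose series gives a full or clear partial fitted curve of increased nuclear translocation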; also: potency is read from the fitted curve at half-maximal effect). Particulars: U2OS GR-GFP nuclear translocation, laser cytometry, 2 h.
Experiment [5] shares this target. The experiment is described as follows: GR-EFC Redistribution (AID 451; calls by dose curve; also: potency is read from the fitted curve at half-maximal effect). Particulars: CHO-K1 GR-EFC translocation, beta-gal luminescence, 2 h. The method in brief:
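CHO-K1 cells expressing nuclear EA and GR-ED fragments of b-gal; compounds titrated up to 46 uM final, 2 h at 37 C. GR nuclear translocation read as complemented b-gal luminescence after 1 h RT detection.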

Experiment [6] has as its target Mitogen-activated protein kinase 10 (Mus musculus) (UniProt Q61831). The experiment is described as follows: JNK3 AlphaScreen Assay (AID 530).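 Also: kinase came from lysate of stimulated human HepG2 cells; signal reports phosphorylation of biotinylated GST-cJun 1-79 at Ser73 with 10 µM ATP; % is scaled to controls: 0 for no effect and ±100 for the full control effect.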 Summed up: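 HepG2 lysate (IL-1b/TNFa pre-activated) + biotin-GST-cJun 1-79 + anti-pSer73 cJun; cpd titration, 15 min RT; ATP 10 uM start; Tris pH 7.6, MgCl2, DTT, vanadate; beads in EDTA buffer; AlphaScreen.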
A general note: In Alpha technology, singlet oxygen from a donor bead excites a nearby acceptor bead.

Experiment [7] in a line: qHTS Assay for Lipid Storage Modulators (AID 1519; calls by dose curve). Conditions: Drosophila S3 cells, BODIPY lipid droplet/cell ratio, laser cytometry, cells loaded with oleic acid. The method in brief: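 Cells seeded at 5,000 per well were treated with compounds over a concentration series and loaded with oleic acid (400 uM, as added). Lipid droplet fluorescence (488 nm excitation, 500-530 nm channel) was read by laser-scanning cytometry and normalized to 20 uM Triacsin C.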

The target of experiment [8] is Ubiquitin carboxyl-terminal hydrolase 1 (Homo sapiens) (UniProt O94782). The experiment is described as follows: Inhibitors of USP1/UAF1: Pilot qHTS (AID 504865; active = well fitted curve in the direction sought with a large enough effect; an effect the other way counts as inactive or inconclusive;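 also: rhodamine fluorescence freed from ubiquitin-rhodamine substrate followed over time; top concentration of the series differs between compounds; % is scaled to controls: 0 for no effect and ±100 for the full control effect; nearly all actives have a fitted effect of over 35% in size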). The method in brief: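 In 50mM HEPES pH 7.8 containing 0.5mM EDTA, 1mM TCEP, 0.1 mg/ml BSA and 0.01% Tween-20, 1nM USP1/UAF1 is exposed to compound for 15 min, then Ub-Rho (150nM final) is added and fluorescence is read over time.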
On the technique in general: qHTS replaces the single test concentration by a dilution series.

In experiment [9] the target is 3',5'-cyclic-AMP phosphodiesterase 4B (Homo sapiens) (UniProt Q07343). Description: qHTS Assay for Inhibitors of PDE-IV (AID 607; active = well fitted activation curve with a large enough effect in the main read-out, with a control signal flat, not every such curve was filed as active; also: % of control where 0% means no effect). The method in brief:
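Cell-based read-out of cAMP via a modified cyclic nucleotide-gated channel and membrane potential dye (535/590 nm) in HEK293 cells expressing PDE4 endogenously. Compounds tested up to 22.9 uM final; 100 uM RO 20-1724 reference.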

The target of experiment [10] is ATP-dependent 6-phosphofructokinase (Trypanosoma brucei brucei) (UniProt O15648). The experiment is described as follows: qHTS Assay to Find Inhibitors of T. brucei phosphofructokinase: hit validation (AID 492961; active = well fitted curve in the direction sought with a large enough effect; an effect the other way counts as inactive or inconclusive; also: % is scaled to controls: 0 for no effect and ±100 for the full control effect). The method in brief: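 Luminescence from ADP-Glo reports ADP generated as T. brucei PFK (1.25 nM) phosphorylates 0.5 mM fructose-6-phosphate using 0.1 mM ATP. Reactions ran 45 min at room temperature, pH 8.0.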

Experiment [11] addresses Luciferin 4-monooxygenase (Photinus pyralis) (UniProt P08659). The experiment is described as follows: Biochemical firefly luciferase enzyme assay for NPC (AID 624030; active = well fitted curve in the direction sought with a large enough effect; an effect the other way counts as inactive or inconclusive;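 also: purified P. pyralis luciferase at 10 nM with luciferin and ATP substrate; 0% = DMSO and -100% = full luciferase inhibition by PTC124 control; nearly all actives have a fitted effect of over 70% in size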). Summed up: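 Purified P. pyralis luciferase at 10 nM in 50 mM Tris Acetate (final), luminescence read within 5 minutes of enzyme addition to compounds. Activity normalised to PTC124 versus DMSO; concentration-response curves classed by r2, magnitude and activity.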

Experiment [12] can be described thus: S16 Schwann cell PMP22 intronic element firefly luciferase assay (AID 624032; active = well fitted curve in the direction sought with a large enough effect; an effect the other way counts as inactive or inconclusive;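 also: plate controls were DMSO for no effect and PTC124 positive control mean for full effect; nearly all actives have a fitted effect of over 30% in size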). Summed up: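 Rat S16 Schwann cells stably carrying firefly luciferase driven by a PMP22 intronic element, in 10% FBS, treated 24 h at 37 C. ONE-Glo luminescence normalized to PTC124 control and DMSO (0%); curves classed by r2, magnitude and activity.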
Experiment [13] can be described thus: qHTS profiling for inhibitors of Plasmodium falciparum proliferation (AID 504749; active = well fitted curve in the direction sought with a large enough effect; an effect the other way counts as inactive or inconclusive;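 also: 0% = DMSO vehicle and full inhibition = artemisinin control; nearly all actives have a fitted effect of over 60% in size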). Conditions: P. falciparum in erythrocytes, SYBR Green DNA, 72 h, at 12.8 µM (top of the series). Summed up: (§1)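 SYBR Green fluorescence (ex 485 nm, em 535 nm) reports parasite DNA after 72 h compound exposure of infected red cells at 0.3% parasitemia, 2.5% hematocrit; signal normalized to 0.29 uM artemisinin and vehicle wells.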

In a further experiment the test system is C2A. The experiment is described as above. Conditions: P. falciparum in erythrocytes, SYBR Green DNA, 72 h; series mostly up to 28.7 µM. Summed up:
as §1

A further experiment has as its system CP192. Described as above. Conditions: P. falciparum in erythrocytes, SYBR Green DNA, 72 h; series mostly up to 28.7 µM. The method in brief:
as §1

In the next experiment the test system is CP262. The description is as above. Conditions: P. falciparum in erythrocytes, SYBR Green DNA, 72 h; series mostly up to 28.7 µM. Summed up: as §1
The next experiment relates to CP286. Described as above. Conditions: P. falciparum in erythrocytes, SYBR Green DNA, 72 h; series mostly up to 28.7 µM. The method in brief: as §1
The next experiment concerns FAB9. The experiment is described as above. Conditions: P. falciparum in erythrocytes, SYBR Green DNA, 72 h; series mostly up to 28.7 µM. The method in brief:
as §1

The target in experiment [14] is Cytochrome P450 3A4 (Homo sapiens) (UniProt P08684). The experiment is described as follows: qHTS Assay for Activators of Cytochrome P450 3A4 (AID 885; active = well fitted curve in the direction sought with a large enough effect; an effect the other way counts as inactive or inconclusive; also: nearly all actives have a fitted effect of over 65% in size). The method in brief:
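Luminescent readout of luciferin formed from 25 uM Luciferin-PPXE (KM level) by 20 nM CYP3A4 in 200 mM KPO4, with 60 min NADPH-driven reaction at room temperature after 10 min compound exposure. Ketoconazole (57 uM) defined 100% inhibition.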

Where [15] appears, read: measured here: cell count channel max response.
[16] abbreviates: measured here: lipid channel max response.

Several values for one entry are separate records, joined by “and”; a condition that tells them apart may be missing. Identical values can stand only once. Results filed as inconclusive are left out. Activity calls are given as the source filed them. Unless noted, calls follow the shape of the dose curve; as a rule, active = well fitted curve in either direction with a large enough effect (not every such curve was filed as active); inconclusive = small, poorly fitted or top-dose-only effect, or another doubt; inactive = flat fitted curve, though single readings scatter.

Chain of Ubiquitin carboxyl-terminal hydrolase 1 (Homo sapiens) (O94782 whole entry, looked up): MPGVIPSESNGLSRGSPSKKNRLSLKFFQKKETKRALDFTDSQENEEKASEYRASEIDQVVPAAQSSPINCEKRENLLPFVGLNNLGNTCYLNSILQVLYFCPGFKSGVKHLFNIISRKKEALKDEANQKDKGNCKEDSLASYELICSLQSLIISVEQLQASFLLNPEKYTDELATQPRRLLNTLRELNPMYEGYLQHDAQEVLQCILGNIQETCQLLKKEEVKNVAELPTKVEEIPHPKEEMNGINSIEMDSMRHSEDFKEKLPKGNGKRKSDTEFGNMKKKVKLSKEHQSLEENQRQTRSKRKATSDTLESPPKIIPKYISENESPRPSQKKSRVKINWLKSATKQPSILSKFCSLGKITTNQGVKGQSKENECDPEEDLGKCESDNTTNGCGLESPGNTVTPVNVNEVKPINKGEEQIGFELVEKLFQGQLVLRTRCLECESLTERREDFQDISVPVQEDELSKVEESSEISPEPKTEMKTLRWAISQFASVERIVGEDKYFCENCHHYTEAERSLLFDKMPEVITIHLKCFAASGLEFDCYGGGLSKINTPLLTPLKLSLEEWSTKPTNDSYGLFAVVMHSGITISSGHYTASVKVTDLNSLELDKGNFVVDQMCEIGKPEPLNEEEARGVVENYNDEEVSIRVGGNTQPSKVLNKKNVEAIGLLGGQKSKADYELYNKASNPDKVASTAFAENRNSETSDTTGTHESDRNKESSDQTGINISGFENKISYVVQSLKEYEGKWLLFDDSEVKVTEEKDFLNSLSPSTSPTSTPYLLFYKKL
Chain of 3',5'-cyclic-AMP phosphodiesterase 4B (Homo sapiens) (Q07343 whole entry, looked up): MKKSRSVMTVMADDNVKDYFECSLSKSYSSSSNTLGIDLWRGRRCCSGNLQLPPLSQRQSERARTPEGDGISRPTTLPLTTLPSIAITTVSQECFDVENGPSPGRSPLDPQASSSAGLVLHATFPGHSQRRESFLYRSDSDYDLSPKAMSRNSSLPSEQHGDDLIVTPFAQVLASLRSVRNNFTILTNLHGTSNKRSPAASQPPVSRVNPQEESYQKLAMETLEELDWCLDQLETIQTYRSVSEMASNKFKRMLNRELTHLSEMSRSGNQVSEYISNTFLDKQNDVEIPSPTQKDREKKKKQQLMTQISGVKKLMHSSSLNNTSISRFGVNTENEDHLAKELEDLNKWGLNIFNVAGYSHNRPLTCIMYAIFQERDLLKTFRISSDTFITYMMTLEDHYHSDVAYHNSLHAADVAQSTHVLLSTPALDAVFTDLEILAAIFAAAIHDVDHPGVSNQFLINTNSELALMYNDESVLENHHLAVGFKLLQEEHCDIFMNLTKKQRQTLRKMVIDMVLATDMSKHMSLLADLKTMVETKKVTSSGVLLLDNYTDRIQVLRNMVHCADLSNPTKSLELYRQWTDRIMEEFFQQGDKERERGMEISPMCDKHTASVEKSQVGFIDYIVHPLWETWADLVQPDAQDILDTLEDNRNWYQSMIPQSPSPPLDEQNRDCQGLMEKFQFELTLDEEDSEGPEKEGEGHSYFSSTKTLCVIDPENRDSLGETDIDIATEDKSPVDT
Chain of Cytochrome P450 3A4 (Homo sapiens) (P08684 whole entry, looked up): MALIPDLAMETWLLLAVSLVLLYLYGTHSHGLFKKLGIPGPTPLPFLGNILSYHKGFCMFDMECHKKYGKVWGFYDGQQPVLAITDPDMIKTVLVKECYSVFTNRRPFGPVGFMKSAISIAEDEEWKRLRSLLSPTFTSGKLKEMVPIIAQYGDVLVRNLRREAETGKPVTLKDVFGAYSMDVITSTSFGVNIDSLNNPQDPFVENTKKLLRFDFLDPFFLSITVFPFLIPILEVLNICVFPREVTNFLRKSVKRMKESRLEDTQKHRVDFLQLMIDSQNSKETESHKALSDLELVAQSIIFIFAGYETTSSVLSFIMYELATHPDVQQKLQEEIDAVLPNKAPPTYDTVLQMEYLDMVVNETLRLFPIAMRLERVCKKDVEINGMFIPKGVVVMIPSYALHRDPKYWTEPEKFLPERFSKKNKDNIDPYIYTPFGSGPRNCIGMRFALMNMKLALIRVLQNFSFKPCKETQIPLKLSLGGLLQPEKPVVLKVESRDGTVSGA
Chain of Glucocorticoid receptor (Homo sapiens) (P04150 whole entry, looked up): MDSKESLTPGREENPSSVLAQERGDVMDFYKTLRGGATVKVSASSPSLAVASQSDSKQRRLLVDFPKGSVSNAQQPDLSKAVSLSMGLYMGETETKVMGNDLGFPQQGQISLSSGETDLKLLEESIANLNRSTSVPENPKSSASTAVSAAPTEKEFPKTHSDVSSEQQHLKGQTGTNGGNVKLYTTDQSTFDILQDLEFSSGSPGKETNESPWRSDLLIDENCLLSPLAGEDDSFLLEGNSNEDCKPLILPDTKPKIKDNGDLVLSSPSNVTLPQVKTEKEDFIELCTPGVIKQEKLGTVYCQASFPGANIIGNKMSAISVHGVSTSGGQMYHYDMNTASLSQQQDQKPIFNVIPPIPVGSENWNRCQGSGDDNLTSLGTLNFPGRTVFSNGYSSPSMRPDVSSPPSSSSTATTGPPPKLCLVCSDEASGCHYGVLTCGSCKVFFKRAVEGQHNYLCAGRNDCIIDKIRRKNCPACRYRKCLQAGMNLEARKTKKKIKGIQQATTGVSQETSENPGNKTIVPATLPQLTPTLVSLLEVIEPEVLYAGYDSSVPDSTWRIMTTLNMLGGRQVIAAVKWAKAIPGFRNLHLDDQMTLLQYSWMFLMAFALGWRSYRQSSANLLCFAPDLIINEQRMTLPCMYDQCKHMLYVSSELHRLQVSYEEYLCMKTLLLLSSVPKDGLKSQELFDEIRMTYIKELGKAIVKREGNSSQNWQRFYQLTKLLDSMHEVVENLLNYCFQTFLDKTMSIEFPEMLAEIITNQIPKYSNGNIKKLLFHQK
Chain of Luciferin 4-monooxygenase (Photinus pyralis) (P08659 whole entry, looked up): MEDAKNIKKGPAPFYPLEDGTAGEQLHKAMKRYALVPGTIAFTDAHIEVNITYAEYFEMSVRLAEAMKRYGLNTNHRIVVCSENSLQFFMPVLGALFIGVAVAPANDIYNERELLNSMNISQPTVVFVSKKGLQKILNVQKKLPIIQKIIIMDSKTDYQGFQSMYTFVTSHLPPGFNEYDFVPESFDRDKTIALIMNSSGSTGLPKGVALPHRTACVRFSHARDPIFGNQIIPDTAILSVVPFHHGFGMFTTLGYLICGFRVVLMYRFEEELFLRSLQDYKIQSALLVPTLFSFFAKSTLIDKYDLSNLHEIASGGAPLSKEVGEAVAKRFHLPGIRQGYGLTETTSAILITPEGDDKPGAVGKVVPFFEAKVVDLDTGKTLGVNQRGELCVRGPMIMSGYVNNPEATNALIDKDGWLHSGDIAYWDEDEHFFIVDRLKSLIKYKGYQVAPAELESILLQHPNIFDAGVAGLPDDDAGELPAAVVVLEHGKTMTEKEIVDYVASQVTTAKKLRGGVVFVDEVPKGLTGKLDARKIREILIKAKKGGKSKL
Chain of ATP-dependent 6-phosphofructokinase (Trypanosoma brucei brucei) (O15648 whole entry, looked up): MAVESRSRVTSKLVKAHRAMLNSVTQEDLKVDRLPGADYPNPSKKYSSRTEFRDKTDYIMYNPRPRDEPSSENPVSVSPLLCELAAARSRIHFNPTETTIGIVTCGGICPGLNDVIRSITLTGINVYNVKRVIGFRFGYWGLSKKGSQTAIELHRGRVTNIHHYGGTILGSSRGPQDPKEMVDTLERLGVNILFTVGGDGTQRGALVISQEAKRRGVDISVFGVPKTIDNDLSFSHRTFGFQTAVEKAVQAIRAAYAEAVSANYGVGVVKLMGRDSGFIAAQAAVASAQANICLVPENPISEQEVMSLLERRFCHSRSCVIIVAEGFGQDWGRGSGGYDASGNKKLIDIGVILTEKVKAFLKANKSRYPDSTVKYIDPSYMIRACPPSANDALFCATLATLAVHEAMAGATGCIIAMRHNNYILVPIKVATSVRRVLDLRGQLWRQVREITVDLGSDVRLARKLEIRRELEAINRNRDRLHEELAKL

On to `Oc1ccc2c3c1O[C@H]1[C@@H](O)CC[C@]4(O)[C@H](C2)N(CC2CCC2)CC[C@@]314`, for which the result in experiment [1], in experiment [3] and in experiment [6] was inactive. In addition, the activity change, negative = inhibition is -1.63% (inactive) in [2] (at 17.2 µM (top of the series)) and -2.99% (inactive) in [7] (at 25.7 µM (top of the series)). The Potency in [4] and in experiment [5] was > 20.6 µM (inactive) each time. For the same compound, the figures for the max response in experiment [7] (setting [15]) and in experiment [7] (setting [16]) were 3.75% and 0.408%, respectively. In addition, the Potency result in experiment [8] is “inactive”.
As to `CN(C)C(=O)Oc1cc(OC(=O)N(C)C)cc([C@@H](O)CNC(C)(C)C)c1`, the call in [1], in experiment [3] and in [6] was inactive. Besides, the activity change, negative = inhibition was -23.9% (inactive) in experiment [2] (at 17.2 µM (top of the series)) and -0.844% (inactive) in experiment [7] (at 25.7 µM (top of the series)). The Potency in experiment [4] and in experiment [5] was > 20.6 µM (inactive) in each case. The Potency entry (in [9]; in [10]; in experiment [8]; in experiment [11]; in experiment [12]; in the experiment with C2A) was “inactive” each time. Also, the Potency result with CP192, in the experiment on CP262, in the experiment with CP286 and with FAB9 was “inactive” throughout. Also, the max response in experiment [7] (setting [15]) was 2.58%; in experiment [7] (setting [16]), 0.267%. The results for the activity, negative = inhibition in experiment [13] (parasite line A) and in [13] (parasite line B) were 1.47% (inactive) and -2.95% (inactive), respectively.
Turning to `C=C(C)[C@H]1[C@H]2OC(=O)[C@@H]1[C@]1(O)C[C@H]3O[C@]34C(=O)O[C@H]2[C@@]14C`, the result in experiment [1], in experiment [3] and in experiment [6] was inactive. The activity change, negative = inhibition was -0.55% (inactive) in experiment [2] (at 17.2 µM (top of the series)) and -0.482% (inactive) in experiment [7] (at 25.7 µM (top of the series)). In addition, the Potency in experiment [4] and in experiment [5] was > 20.6 µM (inactive) each time. Also, the Potency result in experiment [9] and in experiment [8] was “inactive” in each case. Besides, the max response in experiment [7] (setting [15]) is -3.6%; in experiment [7] (setting [16]), -3.43%.
For `N#Cc1ccc(CN2CC[C@@]3(CCCNC3)C2)cc1`, the result in experiment [1], in experiment [3] and in experiment [6] was inactive. In addition, the activity change, negative = inhibition in experiment [2] (at 7.69 µM (top of the series)) is -7.45% (inactive); in [7] (at 57.5 µM (top of the series)) it was 2.19% (inactive). For the same compound, in experiment [5], the Potency is > 46 µM (inactive). Also, the Potency result in experiment [9] and in experiment [14] was “inactive” in each case. Moreover, the max response came out at 16.6% in [7] (setting [15]) and 21.9% in experiment [7] (setting [16]).
Turning to `CCN(CC)C(=O)N[C@@H]1C[C@H]2c3cccc4[nH]cc(c34)C[C@@H]2N(C)C1`, the compound was classed as inactive in experiment [1], in experiment [3] and in [6]. For the same compound, the activity change, negative = inhibition was 3.13% (inactive) and -9.31% (inactive) in experiment [2] (at 17.2 µM (top of the series)); 2.1% (inactive) and 1.29% (inactive) in [7] (at 25.7 µM (top of the series)). Besides, the Potency entry in experiment [9], in experiment [14] and in experiment [8] was “inactive” throughout. Further, the max response was -3.13% and -3.55% in [7] (setting [15]); -0.685% and -2.23% in experiment [7] (setting [16]).
